Laboratory results as given in PubChem BioAssay (Tox21).
Values joined by “and” are separate entries in the source; they are usually repeats but may differ in a detail not shown here. Equal values may be shown once. Records with an inconclusive call do not appear. A structure can be active in one record and inactive in another. Active and inactive are the calls of the source. Unless noted, the call rests on the fitted dose curve; in most records, active means well fitted curve in the direction sought with a large enough effect in the repeat runs; inconclusive means weak or mixed curves; inactive means no such curve, though single readings can be large; an effect the other way counts as inactive or inconclusive.

Tests used:
[1] = A CellTox Green Cytotoxicity Assay to monitor cytotoxicity in HepG2 cells - 0 hour (AID 1224882); further: nearly all actives have a fitted effect of over 35% in size
Procedure, shortened: (§1)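 Real-time, homogeneous cytotoxicity readout: dead-cell DNA staining by CellTox Green in HepG2 monolayers, fluorescence measured at timed intervals up to 40 h of continuous compound exposure.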

[2] = A CellTox Green Cytotoxicity Assay to monitor cytotoxicity in HepG2 cells - 32 hour (AID 1224883); further: nearly all actives have a fitted effect of over 50% in size
Procedure, shortened: as §1

[3] = A CellTox Green Cytotoxicity Assay to monitor cytotoxicity in HEK293 cells - 8 hour (AID 1224884); further: nearly all actives have a fitted effect of over 35% in size
Procedure, shortened: (§2)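 Cytotoxicity was tracked continuously in HEK293 cells by a DNA-binding dye excluded from viable cells. Compounds were transferred in DMSO 5 h after seeding; fluorescence was recorded at intervals up to 40 h.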

[4] = qHTS RealTime-Glo MT Cell Viability Assay in HepG2 cells - 16 hour (AID 1224885); further: nearly all actives have a fitted effect of over 50% in size
Procedure, shortened: (§3)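 Viability was tracked continuously by NanoLuc luminescence from prosubstrate reduced by living HepG2 cells, at successive time points over 40 h of compound exposure. Cells with reagent were preincubated 5 h at 37 °C before compound addition.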

[5] = qHTS RealTime-Glo MT Cell Viability Assay in HEK293 cells - 24 hour (AID 1224886); further: nearly all actives have a fitted effect of over 50% in size; further: potency means the concentration at half of the fitted maximal effect
Procedure, shortened: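 Viability tracked continuously by luminescence as live cells reduce a prosubstrate for NanoLuc; HEK293 cells preincubated 5 h, compound-treated at 37 C, and read at 0, 8, 16, 24, 32 and 40 h.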

[6] = qHTS RealTime-Glo MT Cell Viability Assay in HEK293 cells - 8 hour (AID 1224887); further: top concentration of the series differs between compounds; nearly all actives have a fitted effect of over 50% in size
Procedure, shortened: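 Nonlytic bioluminescent viability monitoring. HEK293 at 600 cells/well with reagent; 5 h settle; compound transfer by pintool; plates held at 37 C and read at set time points.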

[7] = A CellTox Green Cytotoxicity Assay to monitor cytotoxicity in HEK293 cells - 16 hour (AID 1224888); further: nearly all actives have a fitted effect of over 35% in size
Procedure, shortened: as §2

[8] = qHTS RealTime-Glo MT Cell Viability Assay in HepG2 cells - 0 hour (AID 1224889); further: nearly all actives have a fitted effect of over 50% in size
Procedure, shortened: as §3

[9] = A CellTox Green Cytotoxicity Assay to monitor cytotoxicity in HepG2 cells - 8 hour (AID 1224890); further: nearly all actives have a fitted effect of over 45% in size
Procedure, shortened: as §1

[10] = qHTS assay to identify small molecule antagonists of the estrogen receptor alpha (ER-alpha) signaling pathway using the BG1 cell line in the presence of 0.1 nM 17-beta-estradiol - cell viability counter screen (AID 1259241); further: nearly all actives have a fitted effect of over 40% in size
Procedure, shortened: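 VM7Luc4E2, 4,000 cells/well, phenol red-free medium + 10% charcoal-stripped FBS; 24 hr plating; cpd + 0.1 nM E2 final, 22 hr 37C/5% CO2; CellTiter-Fluor 30 min, fluorescence.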

[11] = qHTS assay to identify small molecule antagonists of the androgen receptor (AR) signaling pathway using the MDA cell line in the presence of 0.5 nM R1881 - cell viability counter screen (AID 1259242); further: nearly all actives have a fitted effect of over 45% in size
Procedure, shortened: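 Cytotoxicity toward MDA-kb2 cells is measured by CellTiter-Fluor live-cell protease fluorescence after 16 hr compound exposure at 37C in the presence of 0.5 nM R1881 stimulator.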

[12] = biological target: Estrogen receptor (Homo sapiens) (UniProt P03372); experiment: qHTS assay to identify small molecule antagonists of the estrogen receptor alpha (ER-alpha) signaling pathway using the BG1 cell line in the presence of 0.1 nM 17-beta-estradiol (AID 1259244); further: nearly all actives have a fitted effect of over 50% in size
Procedure, shortened: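 After 5 days in hormone-depleted medium (charcoal-stripped serum, no phenol red), VM7Luc4E2 cells were seeded, incubated 24 h, then co-treated with compound and 0.1 nM (final) estradiol for 22 h before luminescence detection.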

[13] = qHTS assay to identify small molecule phospholipidosis (PLD) inducers (AID 1259344; active means well fitted curve in the direction sought with a large enough effect; an effect the other way counts as inactive or inconclusive)
Procedure, shortened: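 Quantitative HTS in HepG2: compound plus LipidTOX Red dye for 24 h, paraformaldehyde fixation with Hoechst 33342, widefield high-content imaging; amiodarone as positive and DMSO as negative control.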

[14] = qHTS assay to identify small molecule HDAC inhibitors (AID 1259364); further: top concentration of the series differs between compounds; nearly all actives have a fitted effect of over 45% in size
Procedure, shortened: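 Homogeneous cell-based luminescent assay of endogenous class I/II HDAC activity; HCT-116 cells, 2 h compound exposure, 30 min HDAC-Glo development at RT.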

[15] = qHTS assay to identify small molecule HDAC inhibitors - cell viability counter screen (AID 1259365)
Procedure, shortened: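 Luminescence from CellTiter-Glo, developed 30min at room temperature, reports viability of wild-type HCT-116 cells treated 2hr with compounds at 37 C and 5% CO2 after overnight plating.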

[16] = qHTS assay to identify small molecule agonists of the sonic hedgehog signaling (Shh) pathway - cell viability counter screen (AID 1259366); further: nearly all actives have a fitted effect of over 50% in size; further: potency means the concentration at half of the fitted maximal effect
Procedure, shortened: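 Cytotoxicity counter screen run in the same wells as the Shh reporter assay. NIH/3T3 cells carrying a Gli1 response element–driven luciferase were treated with DMSO-dissolved compounds for 24hr, and live-cell protease activity was measured with CellTiter-Fluor.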

[17] = qHTS assay to identify small molecule antagonists of the sonic hedgehog signaling (Shh) pathway - cell viability counter screen (AID 1259367); further: nearly all actives have a fitted effect of over 55% in size; further: potency means the concentration at half of the fitted maximal effect
Procedure, shortened: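 Seed 3T3 Gli1-Luc cells at 2,000 per well; incubate 4 hr; add compound in DMSO, then conditioned medium; incubate at 37C with 5% CO2; add CellTiter-Fluor after 23 hr; read fluorescence 1 hr later.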

[18] = qHTS assay to identify small molecule agonists of the sonic hedgehog signaling (Shh) pathway (AID 1259368; calls by dose curve;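 further: NIH/3T3-derived 3T3Gli1-Luc cells carrying a stable Gli1-driven firefly luciferase reporter; series mostly up to about 92 µM; nearly all actives have a fitted effect of over 15% in size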)
Procedure, shortened: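 Steps: seed 3T3 Gli1-Luc cells, incubate 4 hr at 37 C, pin-transfer compounds in DMSO alongside a positive control, incubate 24 hr, add luciferase detection reagent, wait 30 min at room temperature, read luminescence.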

[19] = qHTS assay to identify small molecule antagonists of the sonic hedgehog signaling (Shh) pathway (AID 1259369; calls by dose curve; further: nearly all actives have a fitted effect of over 45% in size; further: potency means the concentration at half of the fitted maximal effect)
Procedure, shortened: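 Inhibition of Shh signalling is measured as reduced Gli1-response-element firefly luciferase output in an NIH/3T3-derived stable reporter clone stimulated with conditioned medium for 24hr.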

[20] = biological target: Androgen receptor (Homo sapiens) (UniProt P10275); experiment: qHTS assay to identify small molecule antagonists of the androgen receptor (AR) signaling pathway using the MDA cell line in the presence of 0.5 nM R1881 (AID 1259243); further: nearly all actives have a fitted effect of over 50% in size
Procedure, shortened: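 Steps: seed MDA-kb2 cells, incubate 5 hr at 37C; pin-transfer compounds in DMSO; add R1881 to 0.5 nM final; incubate 16 hr; add ONE-Glo, wait 30 min at room temperature; read luminescence.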

Measured: Potency

Estrogen receptor (Homo sapiens), sequence (P03372 whole entry, looked up): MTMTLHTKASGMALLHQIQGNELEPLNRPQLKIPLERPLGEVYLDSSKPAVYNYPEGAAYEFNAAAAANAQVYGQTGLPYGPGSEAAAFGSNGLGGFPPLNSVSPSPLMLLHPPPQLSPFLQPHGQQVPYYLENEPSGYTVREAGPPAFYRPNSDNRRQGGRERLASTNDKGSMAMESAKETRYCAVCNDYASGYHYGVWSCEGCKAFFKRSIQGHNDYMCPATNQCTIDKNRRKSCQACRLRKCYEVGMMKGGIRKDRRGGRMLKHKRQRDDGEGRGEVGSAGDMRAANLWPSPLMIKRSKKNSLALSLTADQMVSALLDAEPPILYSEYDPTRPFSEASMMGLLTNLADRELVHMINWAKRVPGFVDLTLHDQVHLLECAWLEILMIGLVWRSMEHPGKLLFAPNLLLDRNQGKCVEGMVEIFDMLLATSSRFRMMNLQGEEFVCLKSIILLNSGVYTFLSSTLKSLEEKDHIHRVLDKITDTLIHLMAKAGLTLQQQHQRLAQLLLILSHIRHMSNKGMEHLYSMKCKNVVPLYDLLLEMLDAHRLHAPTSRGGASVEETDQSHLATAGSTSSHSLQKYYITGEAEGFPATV
Androgen receptor (Homo sapiens), sequence (P10275 whole entry, looked up): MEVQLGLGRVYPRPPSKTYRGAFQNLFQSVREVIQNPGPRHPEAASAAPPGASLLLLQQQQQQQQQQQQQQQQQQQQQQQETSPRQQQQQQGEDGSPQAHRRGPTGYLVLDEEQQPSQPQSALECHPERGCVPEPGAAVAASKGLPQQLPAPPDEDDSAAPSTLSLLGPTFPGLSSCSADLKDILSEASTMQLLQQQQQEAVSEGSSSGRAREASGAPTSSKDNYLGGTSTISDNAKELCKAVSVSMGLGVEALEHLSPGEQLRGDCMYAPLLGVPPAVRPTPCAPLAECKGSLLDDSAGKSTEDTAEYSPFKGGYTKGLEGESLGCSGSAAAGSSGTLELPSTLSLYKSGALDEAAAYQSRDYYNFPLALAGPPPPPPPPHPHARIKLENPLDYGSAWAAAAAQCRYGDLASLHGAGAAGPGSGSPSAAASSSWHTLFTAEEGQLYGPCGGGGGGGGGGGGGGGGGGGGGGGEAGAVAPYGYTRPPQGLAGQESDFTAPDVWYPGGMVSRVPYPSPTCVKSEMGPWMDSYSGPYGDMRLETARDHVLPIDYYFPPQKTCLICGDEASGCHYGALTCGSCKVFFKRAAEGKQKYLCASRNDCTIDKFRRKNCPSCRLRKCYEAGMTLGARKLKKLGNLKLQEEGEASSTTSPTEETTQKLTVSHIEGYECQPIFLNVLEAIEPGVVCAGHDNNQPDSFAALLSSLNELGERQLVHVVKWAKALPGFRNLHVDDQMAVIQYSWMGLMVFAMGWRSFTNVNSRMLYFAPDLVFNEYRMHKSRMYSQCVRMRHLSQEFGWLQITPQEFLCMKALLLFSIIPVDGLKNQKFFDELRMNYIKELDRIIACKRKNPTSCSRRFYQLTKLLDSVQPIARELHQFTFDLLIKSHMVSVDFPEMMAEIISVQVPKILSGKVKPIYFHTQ

CCCCC(=O)O
inactive: [1] | [2] | [3] | [4] | [5] | [6] | [7] | [8] | [9] | [10] | [11] | [12] | [13] | [14] | [15] | [16] | [17] | [18] | [19]

Cc1ncc(CO)c(CO)c1O
inactive: [1] | [2] | [3] | [4] | [5] | [6] | [7] | [8] | [9] | [10] | [11] | [13] | [14] | [15] | [16] | [17] | [18] | [19]

CCCCCCC(=O)O
inactive: [1] | [2] | [3] | [4] | [5] | [6] | [7] | [8] | [9] | [10] | [11] | [12] | [14] | [15] | [16] | [17] | [18] | [19]

Cc1ccc(C(C)C)cc1
inactive: [1] | [2] | [3] | [4] | [5] | [6] | [7] | [8] | [9] | [10] | [11] | [20] | [12] | [14] | [16] | [17] | [18] | [19]

O=[N+]([O-])c1ccccc1C(F)(F)F
inactive: [1] | [2] | [3] | [4] | [5] | [6] | [7] | [8] | [9] | [10] | [11] | [20] | [12] | [14] | [15] | [16] | [17] | [18] | [19]

O=C(Cl)c1ccc(C(=O)Cl)cc1
inactive: [1] | [2] | [3] | [4] | [5] | [6] | [7] | [8] | [9] | [10] | [11] | [12] | [14] | [16] | [17] | [18] | [19]

OCC(CO)(CO)CO
inactive: [1] | [2] | [3] | [4] | [5] | [6] | [7] | [8] | [9] | [10] | [11] | [12] | [14] | [15] | [16] | [17] | [18] | [19]

Cc1cc(C)cc(O)c1
8.65 µM (active) and inactive: [16]
active: [19] 1.09 µM
inactive: [1] | [2] | [3] | [4] | [5] | [6] | [7] | [8] | [9] | [10] | [11] | [12] | [14] | [18]
2.44 µM (active) and inactive: [17]

CC/C(C)=N/O
inactive: [1] | [2] | [3] | [4] | [5] | [6] | [7] | [8] | [9] | [10] | [11] | [14] | [16] | [17] | [18] | [19]

NC(=O)c1ncn([C@@H]2O[C@H](CO)[C@@H](O)[C@H]2O)n1
inactive: [1] | [2] | [3] | [4] | [5] | [6] | [7] | [8] | [9] | [10] | [11] | [13] | [14] | [15] | [16] | [17] | [18] | [19]

OC1CCCCC1
inactive: [1] | [2] | [3] | [4] | [5] | [6] | [7] | [8] | [9] | [10] | [11] | [12] | [14] | [15] | [16] | [17] | [18] | [19]

NCCNCCNCCN
inactive: [1] | [2] | [3] | [4] | [5] | [6] | [7] | [8] | [9] | [10] | [11] | [13] | [14] | [15] | [16] | [17] | [18] | [19]

COc1cc(NC(=O)CC(C)=O)c(OC)cc1Cl
inactive: [1] | [2] | [3] | [4] | [6] | [7] | [8] | [9] | [10] | [11] | [12] | [14] | [15] | [16] | [17] | [18] | [19]
inactive and 21.9 µM (active): [5]

Cc1nnc(NS(=O)(=O)c2ccc(N)cc2)s1
inactive: [1] | [2] | [3] | [4] | [5] | [6] | [7] | [8] | [9] | [10] | [11] | [20] | [12] | [13] | [14] | [15] | [16] | [17] | [18] | [19]
